Bioassay records: PubChem BioAssay, National Center for Advancing Translational Sciences (NCATS)
Shiga toxin inh: blocks Shiga toxin action in Vero cells; Vero cells, Shiga toxin protein synthesis inhibition reporter; inhibition, % at 38.7 µM; actives 9.2% (n = 290,000); in the data active means inhibition mostly above about 28%, no sharp cut-off; inactive means mostly below about 43%; further: 0% is about no effect
Pf growth 96h: P. falciparum growth inhibition at 96 hour, primary screen for plastid delayed-death inhibitors | P. falciparum luciferase reporter growth, 96 h | Potency, µM (top dose mostly 28.7 µM), inactives show at the highest dose activity change, negative = inhibition, actives largely listed as inhibitors | AID 504834 | actives 6.9% (n = 320,000); further: potency means the concentration at half of the fitted maximal effect; on the % scale 0 is the no-effect control and ±100 the full control effect
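96 h incubation, 37 C, 5% CO2, of luciferase-reporter P. falciparum-infected RBCs (2% hematocrit, 0.05% parasitemia final) with test compounds; endpoint luminescence.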
Pf growth 48h: P. falciparum growth inhibition at 48 hours (one generation); actives 5.9% (n = 310,000); Potency, µM (top dose mostly 28.7 µM), for inactives: at the top dose activity change, negative = inhibition, usual class: inhibitors; P. falciparum luciferase growth in erythrocytes, 48 h; further: potency means the concentration at half of the fitted maximal effect; on the % scale 0 is the no-effect control and ±100 the full control effect
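Firefly luciferase activity from engineered P. falciparum reports growth; inhibitors lower the luminescent signal. Cultures contained 2% hematocrit erythrocytes at 0.1% final parasitemia.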
CHX counter: counter-screen hit for Shiga toxin inhibitors, cycloheximide; cell reporter, cycloheximide protein synthesis inhibition counterscreen; actives 12% (n = 300,000); AID 2314; max response, %; in the data active means max response mostly above about 13%, no sharp cut-off; inactive means mostly below about 14%; further: read at 38.3 µM for the half of the compounds with a filed dose; 0% is about no effect
HCMV inh: blocks human cytomegalovirus replication; HFF cells, HCMV-luciferase reporter, 72 h; stronger effect = lower value; activity change, negative = inhibition, % at 57.5 µM; actives 4.5% (n = 410,000); AID 1259415; in the data active means activity change below about -60%; inconclusive means no clear call, values can overlap the other calls; inactive means above about -39%; further: on the % scale 0 is the no-effect control and ±100 the full control effect
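Cell-based, HFFs, 1000 cells/well, 16 h 37C; cpds in DMSO + HCMV-luc, MOI 1 PFU/cell; 72 h 37C; OneGlo luminescence after 5 min RT; norm. to buffer vs Salinomycin 10uM.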
Numbers without * were called inactive; ? = inconclusive; . = no result shown; [ ] = dose if it differs, or a comment. Shown are actives, neighbours in structure and some others; about 20% of the full set was active somewhere. Unless noted, the call rests on the fitted dose curve; in most records, active means well fitted inhibition curve with a large enough effect; inconclusive means small, poorly fitted or top-dose-only effect, or another doubt; inactive means no such curve, though single readings can be large or run the other way.

SMILES	Shiga toxin inh	Pf growth 96h	Pf growth 48h	CHX counter	HCMV inh
O=C(CCCCCn1c(SCc2ccncc2)nc2ccccc2c1=O)NCc1ccco1	-8	21%	8.3µM*	-3	-21
CCOc1cc(-c2c(C)c(CC)nc(N)c2C#N)ccc1O	16	6%	-7%	-3	18
N/C(CN1CCSCC1)=N\OCc1c(F)cccc1Cl	49*	6%	-12%	12	54
CCN(CC(=O)Nc1cccc(OC)c1)C(=O)c1cccc(S(=O)(=O)N2CCc3ccccc32)c1	.	?	12µM*	.	-33
CCOc1ccc2c(c1)c(N=NC(N)=S)c(O)n2C	4	5.2µM*	9.3µM*	-2	-40
CCc1ccccc1NC(=O)N1CCC(NC(=O)C(Cc2ccc(OC)c(OC)c2)NC(C)=O)CC1 (centres undefined)	-24	12µM*	?	-2	-34
O=C1CC(N(Cc2ccco2)C(=O)Nc2ccc(F)cc2)C(=O)N1c1ccc(F)cc1 (centres undefined)	14	?	?	3	-2
COc1ccccc1CC1(C)C(=O)Nc2c(Cl)cccc21 (centres undefined)	.	.	.	.	-73*
CC(O)CNCCCOc1cccc(Oc2ccccc2)c1 (centres undefined)	27	10%	?	15	11
CCCCc1ccc(-c2ccc(C)cc2O)nc1	58*	23%	.	25*	21
NC(=O)[C@@H]1CCCN1C(=O)C(Cc1cnc[nH]1)NC(=O)C1CCC(=O)N1 (some centres undefined)	22	.	.	-1	.
COCCNC(=O)C1CCCN(C(=O)c2cc(-c3cccs3)oc2C)CC1 (centres undefined)	.	.	.	.	-67*
COc1cc(OC)c2ccc(=O)oc2c1C(CCN1CCN(c2ccccc2)CC1)c1ccc(N(C)C)cc1 (centres undefined)	-14	10µM*	12µM*	-6	-27
COc1ccc(Nc2nc3c(S(=O)(=O)c4ccccc4)nnn3c3ccc(Cl)cc23)c(OC)c1	.	.	.	.	1
COc1ccc(Nc2nnc(-c3ccccc3)c3ccccc23)cc1C(=O)N1CCCCC1	-17	1.2µM*	9.3µM*	-2	-10
CCOc1ccc(C2/C(=C(\O)c3ccc4c(c3)OCCO4)C(=O)C(=O)N2CCCn2ccnc2)cc1OC (centres undefined)	30	18%	14%	-2	-13
Fc1ccc(C(c2nnnn2C2CCCC2)N(Cc2ccco2)CC2CCCO2)cc1 (centres undefined)	25	.	?	-2	-26
COCCCn1c(C(=O)NCCN2CCOCC2)cc2c(=O)n3ccccc3nc21	-12	51%	2%	7	?
CC(C)C[C@@H](CN1CCCC1CN1C(=S)NC[C@@H]1Cc1ccc(O)cc1)N1C[C@H](Cc2ccc(O)cc2)N(CC2CCCCC2)C1=S (some centres undefined)	.	.	.	.	-98*
COc1ccc(NS(=O)(=O)c2cccc(NC(=O)CCS(=O)(=O)c3ccccc3)c2)cc1	-12	?	24%	-3	13
O=S(=O)(c1ccc(F)cc1)c1nc(-c2ccco2)oc1Nc1ccccc1	114*	?	18%	50*	6
COC(=O)C1=C(C)N(C)C(=NCc2ccc(OC)cc2)NC1c1ccc(F)cc1 (centres undefined)	.	.	.	.	-4
COc1ccc(NC(=O)NCc2ccc(Cl)cc2)cc1	2	3%	12%	6	-10
Cc1ccc(-c2nn(C(C)(C)C)c3ncnc(NS(=O)(=O)c4ccc([N+](=O)[O-])cc4)c23)cc1	-4	?	?	8	-28
CC(=O)NCC1(c2ccccc2)CCN(CC2COc3ccccc3O2)CC1 (centres undefined)	.	.	.	.	-2
SMILES	Shiga toxin inh	Pf growth 96h	Pf growth 48h	CHX counter	HCMV inh
COc1ccc(S(=O)(=O)NCc2ccc3c(c2)OCO3)cc1OC	-18	1.2µM*	-3%	2	32
CN(Cc1c(F)cccc1Cl)C(=O)c1ccc(NC(=O)CC2SC(N3CCCC3)=NC2=O)cc1 (centres undefined)	.	?	10µM*	.	-25
CCN(CC)S(=O)(=O)c1ccc2c(c1)nc(SCC(=O)NC1CC1)n2-c1ccccc1OC	2	?	5.9µM*	-2	-4
Cc1ccc(C)c(C(=O)COc2ccccc2[N+](=O)[O-])c1	26*	35%	-2%	36*	-7
O=C(NC(=S)N1CCN(c2ccccn2)CC1)c1ccco1	36	-28%	22%	18*	-37
O=C(Nc1nc(-c2ccc3c(c2)OCCO3)cs1)c1ccco1	.	.	.	.	0
O=C(COc1ccccc1)NCC1CCCO1 (centres undefined)	20	33%	33%	-1	-14
CCOC(=O)c1c(C=O)c(C)n(Cc2ccccc2)c1C	3	23%	.	-3	-13
COc1ccccc1NC(=O)C1CCCN1C(=O)NC1CCCCC1 (centres undefined)	63	-3%	-7%	12	-16
CN(CC(=O)NC1CC1)S(=O)(=O)c1cc(Cl)ccc1Cl	4	5.2µM*	4.1µM*	1	?
Cc1ccc(NC(=O)CCN2CCN(CCO)CC2)cc1	.	.	.	.	-3
CN1C(=O)CC(c2ccco2)Sc2ccccc21 (centres undefined)	24	3%	6%	0	128
COCCn1c(-c2ccccc2)cnc1SCC(=O)Nc1cccc2ccccc12	-2	13µM*	-23%	10	22
Nc1nc(NCC2CCCO2)nc(Nc2ccc(F)cc2)c1[N+](=O)[O-] (centres undefined)	11	5.9µM*	?	-2	-39
Cc1c(C)n(C)c2ccc(C(=O)NCCc3ccco3)cc12	69*	-12%	?	39*	-21
CCC(COC)NC(=O)CCc1nnc(Cc2cccc(C(F)(F)F)c2)o1 (centres undefined)	60*	-1%	14%	46*	30
COc1ccccc1N1CCN(C(=O)C2CCN(S(=O)(=O)c3cccs3)CC2)CC1	.	.	.	.	42
CCC(CC)C(C(=O)NC1CCCCC1)N1C(=O)C(=O)c2ccccc21 (centres undefined)	.	.	.	.	3
O=C(c1cc(-c2ccco2)on1)N1CCOCC1	47*	0%	56%	27*	-12
COc1cc2c(cc1OC)CN(c1ccc([N+](=O)[O-])cc1Cl)CC2	13	?	?	6	-24
COc1ccc(CCNC(=O)CN2C(=O)NC3(CCOc4ccccc43)C2=O)cc1 (centres undefined)	.	22%	-5%	.	-14
Cc1ccc(C(=O)N/C(=C\c2ccco2)C(=O)NCCCn2ccnc2)cc1	-4	9.3µM*	40%	1	-34
CCN(CC)CCCNC(=O)c1cn(-c2cccc(OC)c2)c(=O)c2ccccc12	32	-12%	6%	1	-33
COc1ccc(N(CC(=O)Nc2ccccc2OC)S(=O)(=O)c2ccc(OC)c(OC)c2)cc1	-8	-19%	5%	-3	-13
Cc1cccc(Nc2c([N+](=O)[O-])cc(C(=O)N3CC(=O)Nc4ccccc43)cc2[N+](=O)[O-])c1	-6	?	9.3µM*	-1	-15
Cc1c(C(=O)N2CCCCC2CCN2CCCC2=O)oc2c(F)cccc12 (centres undefined)	-6	0%	3%	5	-63*
